According to PubChem BioAssay (NCI):
Compounds without any hit were thinned out: in the full panel of roughly 79,000, 15% have a hit. Values without a mark were called inactive. Calls of active or inactive are those of the source. Cut-off read from the data, not from the text of the source: active = growth inhibition above about 70%; inactive = the rest.

What was measured:
[1] = NCI Yeast Anticancer Drug Screen. Data for the rad50 strain (AID 155);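 note: 0% = growth of vehicle-only cultures of the same strain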; conditions: S. cerevisiae rad50 strain growth inhibition, hits give high values
In short: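 Yeast carrying a defined DNA repair defect were exposed to test compounds, and growth was compared with vehicle-treated controls to give percent inhibition.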

[2] = NCI Yeast Anticancer Drug Screen. Data for the mec2-1 strain (AID 157); conditions: S. cerevisiae mec2-1 strain, hits give high values
In short: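 Each compound was tested on mec2-1 yeast, a strain altered in DNA damage repair or cell cycle control. Growth inhibition is reported relative to vehicle.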

[3] = NCI Yeast Anticancer Drug Screen. Data for the sgs1 mgt1 strain (AID 161);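 note: 0% = growth of cultures given vehicle only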; conditions: S. cerevisiae sgs1 mgt1 strain, hits give high values
In short: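 Genetically altered yeast, compound exposure, growth inhibition relative to vehicle.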

[4] = NCI Yeast Anticancer Drug Screen. Data for the cln2 rad14 strain (AID 165);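 note: 0% = growth equal to vehicle treated cultures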; conditions: S. cerevisiae cln2 rad14 strain, hits give high values
In short: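 Test compounds were added to cln2 rad14 yeast cultures; inhibition of growth was then determined by comparison with vehicle treatment.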

[5] = NCI Yeast Anticancer Drug Screen. Data for the bub3 strain (AID 167); conditions: S. cerevisiae bub3 mutant strain, hits give high values
In short: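 Compounds were applied to a genetically altered yeast strain carrying a cell-cycle control defect. Growth inhibition was scored against vehicle-treated controls.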

[6] = NCI Yeast Anticancer Drug Screen. Data for the mlh1 rad18 strain (AID 175); conditions: S. cerevisiae mlh1 rad18 strain growth inhibition, hits give high values
In short: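 Inhibition values reflect reduced growth of mutant yeast versus vehicle-treated controls following compound exposure; the mutations affect DNA damage repair.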

[7] = at 5.0 µM (retest, dose inferred, filed as 0.5)
[8] = at 50.0 µM (retest, dose inferred, filed as 5.0)

Structure (SMILES)	growth inhibition [1, 7]	growth inhibition [1, 8]	growth inhibition ([1]; at 50.0 µM)	growth inhibition [2, 7] [%]	growth inhibition [2, 8]	growth inhibition ([2]; at 50.0 µM)	growth inhibition [3, 7]	growth inhibition [3, 8]	growth inhibition ([3]; at 50.0 µM)	growth inhibition [4, 7] [%]	growth inhibition [4, 8]	growth inhibition ([4]; at 50.0 µM)	growth inhibition [5, 7] [%]	growth inhibition [5, 8]	growth inhibition ([5]; at 50.0 µM)	growth inhibition [6, 7] [%]	growth inhibition [6, 8]	growth inhibition ([6]; at 50.0 µM)
CCCOC(=O)C#CC(=O)OCCC	37%	96% (active)	94.6% (active)	29	99% (active)	63%	43%	99% (active)	48.8%	21	99% (active)	93.6% (active)	25	99% (active)	7.3%	69	99% (active)	74.6% (active)
c1ccc(CC[n+]2csc3ccccc32)cc1	-2%	73% (active)	57%	0	84% (active)	50.5%	-2%	81% (active)	36.3%	-8	35%	31.8%	0	90% (active)	63.8%	-2	83% (active)	54.6%
CCc1cc2c(c3[nH]ccc13)[C@@H](C)C[C@H]2C	-3%	99% (active)	73% (active)	3	99% (active)	84.2% (active)	0%	99% (active)	84.8% (active)	-3	98% (active)	84.3% (active)	9	98% (active)	91.5% (active)	2	99% (active)	88.5% (active)
CCCCCCCCCCCCS	0%	-3%	26.2%	-1	-1%	6.25%	-3%	-1%	15.9%	-2	1%	43.3%	2	-3%	-20.6%	3	6%	-30.9%
COc1cccc(/C=N/NC(=O)c2c(-c3ccccc3)noc2C)c1O	47%	70% (active)	85% (active)	26	86% (active)	84.1% (active)	45%	82% (active)	89.2% (active)	25	51%	83.3% (active)	42	85% (active)	85.5% (active)	58	87% (active)	81.8% (active)
O=C(Cc1nc2ccccc2s1)Nc1ccc2ccccc2c1	-8%	99% (active)	98% (active)	18	99% (active)	98.5% (active)	31%	99% (active)	97.8% (active)	-1	99% (active)	95.3% (active)	12	99% (active)	97.8% (active)	13	99% (active)	97.8% (active)
Cc1cc2c(cc1C)[n+]([O-])c(-c1c(Cl)cccc1Cl)c(N)[n+]2[O-]	13%	88% (active)	82.5% (active)	27	98% (active)	45.2%	40%	100% (active)	79.4% (active)	18	77% (active)	69%	56	99% (active)	93.5% (active)	45	98% (active)	93.7% (active)
Cc1ccc2c(c1)C(O)(c1ccccc1)CCS2 (stereo not given)	87% (active)	95% (active)	90.2% (active)	58	97% (active)	77.2% (active)	86% (active)	97% (active)	91.8% (active)	16	96% (active)	71.2% (active)	46	96% (active)	86.8% (active)	66	94% (active)	94.3% (active)
O=C1OC(c2ccccc2)N/C1=C\c1ccc2c(c1)OCO2 (stereo not given)	34%	53%	-45.7%	17	20%	-53.1%	22%	24%	-8.55%	11	21%	3.55%	22	19%	-14.7%	18	26%	-6.95%
CC1COC(c2cn[nH]c2C(N)=O)C1O (stereo not given)	-7%	13%	-0.5%	5	15%	21%	7%	14%	-6.4%	-33	-18%	39.4%	4	24%	0.85%	3	16%	7.65%
